Measured values: PubChem BioAssay (Tox21)
Values joined by “and” are separate entries in the source; they are usually repeats but may differ in a detail not shown here. Identical values can stand only once. Results filed as inconclusive are left out. A call without a number means that no potency is given here. More than one record can exist for a structure, and the calls need not agree. Active and inactive are the calls of the source. Unless noted, calls come from the whole dose curve; as a rule, active = well fitted curve in the direction sought with a large enough effect in the repeat runs; inconclusive = weak or mixed curves; inactive = no such curve, though single readings can be large; an effect the other way counts as inactive or inconclusive.

Tests used:
[1] = qHTS assay to identify small molecule antagonists of the estrogen related receptor (ERR) signaling pathway from Tox21 library - cell viability counter screen (AID 1224834); note: nearly all actives have a fitted effect of over 30% in size
How it was run: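 Fluorescence from CellTiter-Fluor gives the viability read-out, taken 30 min after reagent addition. Before that, ERR cells seeded 6 h earlier were incubated with compounds for 17.5 h at 37 C.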

[2] = biological target: Luciferin 4-monooxygenase (Photinus pyralis) (UniProt P08659); assay: qHTS assay to identify small molecule inhibitors of firefly luciferase (AID 1224835); note: nearly all actives have a fitted effect of over 25% in size
Sequence of Luciferin 4-monooxygenase (Photinus pyralis) (P08659 whole entry, looked up): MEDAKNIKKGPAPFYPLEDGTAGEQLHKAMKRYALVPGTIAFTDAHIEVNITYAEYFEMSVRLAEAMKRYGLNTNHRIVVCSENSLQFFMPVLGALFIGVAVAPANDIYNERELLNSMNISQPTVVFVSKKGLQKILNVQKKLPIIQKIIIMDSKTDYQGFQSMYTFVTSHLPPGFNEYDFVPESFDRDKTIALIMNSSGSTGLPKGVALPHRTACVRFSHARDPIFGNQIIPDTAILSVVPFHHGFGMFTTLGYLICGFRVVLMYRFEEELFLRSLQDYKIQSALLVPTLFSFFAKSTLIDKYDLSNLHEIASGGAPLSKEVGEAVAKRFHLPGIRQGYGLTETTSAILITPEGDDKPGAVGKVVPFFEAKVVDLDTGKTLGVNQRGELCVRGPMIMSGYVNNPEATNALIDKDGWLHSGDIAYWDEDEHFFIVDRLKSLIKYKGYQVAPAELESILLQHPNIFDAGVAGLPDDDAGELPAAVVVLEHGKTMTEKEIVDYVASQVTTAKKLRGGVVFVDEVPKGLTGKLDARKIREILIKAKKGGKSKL
How it was run: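 Inhibition of purified Photinus luciferase is measured by luminescence. Substrate levels (D-luciferin, ATP) sit at their KM values. Each compound is tested in a concentration series.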

[3] = qHTS assay to identify small molecule agonists of the constitutive androstane receptor (CAR) signaling pathway - cell viability counter screen (AID 1224836); note: nearly all actives have a fitted effect of over 45% in size
How it was run: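 Compound titrations (15 concentrations) went onto HepG2-CYP2B6-hCAR cells 4 h after seeding, alongside PK11195 at a final 0.75 uM; a 23 h, 37 C/5% CO2 incubation preceded CellTiter-Fluor viability measurement.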

[4] = qHTS assay to identify small molecule antagonists of the constitutive androstane receptor (CAR) signaling pathway - cell viability counter screen (AID 1224837); note: nearly all actives have a fitted effect of over 45% in size
How it was run: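 HepG2-CYP2B6-hCAR cells, 2500/well, 4 hr pre-incubation; compound titration, 15 conc.; CITCO 50 nM final; 23 hr, 37 C/5% CO2; CellTiter-Fluor, fluorescence intensity.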

[5] = biological target: Nuclear receptor subfamily 1 group I member 3 (Homo sapiens) (UniProt Q14994); assay: qHTS assay to identify small molecule antagonists of the constitutive androstane receptor (CAR) signaling pathway (AID 1224838);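 note: HepG2 cells stably expressing hCAR with CYP2B6 luciferase reporter stimulated by CITCO; nearly all actives have a fitted effect of over 40% in size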
Sequence of Nuclear receptor subfamily 1 group I member 3 (Homo sapiens) (Q14994 whole entry, looked up): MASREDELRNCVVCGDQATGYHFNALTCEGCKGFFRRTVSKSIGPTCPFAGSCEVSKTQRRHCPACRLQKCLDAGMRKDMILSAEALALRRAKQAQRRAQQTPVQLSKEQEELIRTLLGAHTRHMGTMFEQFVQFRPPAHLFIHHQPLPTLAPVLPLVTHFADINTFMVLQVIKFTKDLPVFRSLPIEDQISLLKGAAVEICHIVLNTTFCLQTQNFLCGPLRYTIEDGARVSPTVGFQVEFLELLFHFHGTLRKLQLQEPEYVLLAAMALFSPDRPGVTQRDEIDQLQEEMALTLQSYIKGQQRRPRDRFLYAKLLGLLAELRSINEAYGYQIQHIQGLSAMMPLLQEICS
How it was run: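 HepG2-CYP2B6-hCAR cells; 4 h pre-incubation; cpd (15 conc) + CITCO 50 nM final; 24 h, 37 C/5% CO2; ONE-Glo, luminescence.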

[6] = biological target: Nuclear receptor subfamily 1 group I member 3 (Homo sapiens) (UniProt Q14994); assay: qHTS assay to identify small molecule agonists of the constitutive androstane receptor (CAR) signaling pathway (AID 1224839); note: nearly all actives have a fitted effect of over 15% in size
How it was run: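 In this screen, CAR-driven CYP2B6 promoter activity is measured by luminescence in HepG2-CYP2B6-hCAR cells after 24 h with test compounds and 0.75 uM PK11195 (final concentration).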

[7] = qHTS assay to identify small molecule antagonists of the estrogen related receptor signaling pathway with the pleiotropic PPARgamma coactivator (PGC) from Tox21 10K library - cell viability counter screen (AID 1224840; active = well fitted cell-killing curve with a large enough effect in the repeat runs, not every such curve was filed as active; note: nearly all actives have a fitted effect of over 40% in size)
How it was run: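 PGC/ERR cells, 2,000/well; 6 h pre-incubation 37 C/5% CO2; cpd in DMSO via pin tool; 17.5 h 37 C; CellTiter-Fluor, 30 min; fluorescence.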

[8] = biological target: Thyrotropin receptor (Homo sapiens) (UniProt P16473); assay: qHTS assay to identify small molecule agonists of the thyroid stimulating hormone receptor (TSHR) signaling pathway (AID 1224843; calls by dose curve; note: nearly all actives have a fitted effect of over 45% in size)
Sequence of Thyrotropin receptor (Homo sapiens) (P16473 whole entry, looked up): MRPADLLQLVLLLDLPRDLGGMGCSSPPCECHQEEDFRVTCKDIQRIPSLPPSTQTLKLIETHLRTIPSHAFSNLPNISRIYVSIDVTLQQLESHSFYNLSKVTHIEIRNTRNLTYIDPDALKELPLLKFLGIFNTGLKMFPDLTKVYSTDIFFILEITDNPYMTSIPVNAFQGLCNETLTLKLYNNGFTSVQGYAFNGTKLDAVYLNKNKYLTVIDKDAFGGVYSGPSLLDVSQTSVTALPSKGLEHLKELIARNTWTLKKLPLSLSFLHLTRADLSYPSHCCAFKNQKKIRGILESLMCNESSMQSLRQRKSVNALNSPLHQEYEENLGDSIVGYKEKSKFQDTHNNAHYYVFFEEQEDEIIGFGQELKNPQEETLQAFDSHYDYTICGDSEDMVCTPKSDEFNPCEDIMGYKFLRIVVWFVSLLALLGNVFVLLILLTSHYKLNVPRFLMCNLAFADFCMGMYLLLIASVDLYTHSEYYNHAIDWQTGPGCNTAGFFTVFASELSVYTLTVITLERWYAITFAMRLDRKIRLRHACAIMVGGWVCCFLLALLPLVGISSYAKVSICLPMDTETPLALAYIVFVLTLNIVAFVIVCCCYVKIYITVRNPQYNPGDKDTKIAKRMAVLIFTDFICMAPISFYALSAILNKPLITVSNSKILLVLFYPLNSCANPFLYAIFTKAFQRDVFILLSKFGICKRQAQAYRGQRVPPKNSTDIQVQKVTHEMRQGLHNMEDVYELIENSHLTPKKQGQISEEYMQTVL
How it was run: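 Screening of the Tox21 10K collection used HEK293 cells engineered with TSHR at 800 cells per well. After a 30-min room-temperature compound exposure, HTRF cAMP reagents were added and fluorescence recorded 1 h later.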

[9] = qHTS assay to identify small molecule antagonists of the estrogen related receptor signaling pathway with the pleiotropic PPARgamma coactivator (PGC) from Tox21 10K library (AID 1224841; call rule not given here; note: actives are mostly falling curves and most rising ones were filed inactive; nearly all actives have a fitted effect of over 50% in size)
How it was run: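 PGC/ERR cell line, 2,000 cells/well; 6 h pre-incubation 37 C/5% CO2; compounds (DMSO) pinned in; 18 h, 37 C; One-Glo, 30 min RT; luminescence.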

[10] = qHTS assay to identify small molecule agonists of the estrogen related receptor signaling pathway with the pleiotropic PPARgamma coactivator (PGC) from Tox21 10K library (AID 1224842); note: nearly all actives have a fitted effect of over 15% in size
How it was run: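 Luminescence from One-Glo (30 min, room temperature) measured after PGC/ERR cells had 18 h at 37 C with pinned compound (23 nL in DMSO). Cells had been seeded at 2,000 per well and pre-incubated 6 h.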
Potency is the fitted concentration of half-maximal effect.

SMILES	Potency [1]	Potency [2]	Potency [3]	Potency [4]	Potency [5]	Potency [6]	Potency [7]	Potency [8]	Potency [9]	Potency [10]
Cc1cc(-c2ccc(N)c(C)c2)ccc1N	inactive	36 µM (active) and 56.2 µM (active) and 63.3 µM (active)	inactive	inactive	inactive	12.2 µM (active)	inactive	1.35 µM (active)		
Cc1cc(Cl)ccc1N	inactive	inactive		inactive	inactive	inactive	inactive	inactive		
CCCC[n+]1ccccc1	inactive	inactive	inactive	inactive			inactive	inactive		
Oc1ccccc1-c1ccccc1	inactive	inactive		inactive	inactive	inactive and 35.2 µM (active)	inactive			
CC(Cl)(Cl)C(=O)O	inactive	inactive	inactive	inactive			inactive	inactive		
CCNc1nc(Cl)nc(NCC)n1	inactive	inactive	inactive	inactive	inactive	inactive	inactive	inactive	inactive	inactive
Nc1ccc(-c2ccc(N)cc2)cc1	inactive	78.7 µM (active) and 28.1 µM (active)		inactive	inactive	53.9 µM (active) and inactive and 21.7 µM (active)	inactive	inactive		
O=C(O)c1nc(Cl)ccc1Cl	inactive	inactive	inactive	inactive			inactive	inactive		
O=[N+]([O-])c1ccccc1O	inactive	inactive		inactive	inactive	inactive	inactive		inactive	inactive
CCC[N+]1(C)CCCCC1	inactive	inactive	inactive	inactive			inactive	inactive		
CCC[N+]1(C)CCCC1	inactive	inactive	inactive	inactive			inactive			
CCCCn1cc[n+](C)c1C	inactive	inactive	inactive	inactive			inactive			
O=C(O)CC(O)(CC(=O)O)C(=O)O	inactive	inactive	inactive	inactive			inactive			
CCOP(=S)(OCC)Oc1ccc2c(C)c(Cl)c(=O)oc2c1	inactive	inactive and 15.5 µM (active)		inactive	inactive	31 µM (active) and 27.3 µM (active) and 29.8 µM (active)	inactive	inactive	inactive	inactive and 11.9 µM (active)
COCC(=O)N(c1c(C)cccc1C)C(C)C(=O)OC (stereo not drawn)	inactive	inactive		inactive	inactive	inactive	inactive	inactive	inactive	inactive
O=P1(N(CCCl)CCCl)NCCCO1 (stereo not drawn)	inactive	inactive		inactive	inactive	inactive	inactive	inactive	inactive	inactive
C1CCC(NC2CCCCC2)CC1	inactive	inactive		inactive	inactive	inactive	inactive	inactive		
COc1ccccc1N	inactive	inactive	inactive	inactive			inactive		inactive	inactive
C[N+](C)(C)Cc1ccccc1	inactive	inactive	inactive	inactive			inactive	inactive		
CCCC[N+]1(C)CCCCC1	inactive	inactive	inactive	inactive			inactive	inactive		
O=C(O)C(Cl)(Cl)Cl	inactive	inactive	inactive	inactive	inactive	inactive	inactive	inactive		
CCCC[n+]1cccc(C)c1	inactive	inactive	inactive	inactive			inactive			

SMILES	Potency [1]	Potency [2]	Potency [3]	Potency [4]	Potency [5]	Potency [6]	Potency [7]	Potency [8]	Potency [9]	Potency [10]
Cc1cc(Cl)ccc1OCC(=O)O	inactive	inactive		inactive	inactive	inactive	inactive	inactive		
CCCC[N+]1(C)CCCC1	inactive	inactive	inactive	inactive			inactive			
CC[n+]1ccccc1	inactive and 30.4 µM (active)	inactive	inactive	inactive			inactive	inactive		
CC(=O)[O][Hg][c]1ccccc1	2.41 µM (active) and 3.86 µM (active) and 7.5 µM (active)	1.25 µM (active) and 3.99 µM (active) and 2.75 µM (active)	2.41 µM (active) and 4.33 µM (active) and 5.96 µM (active)	2.71 µM (active) and 4.33 µM (active) and 5.31 µM (active)	2.41 µM (active) and 4.33 µM (active) and 5.31 µM (active)	inactive	1.92 µM (active) and 2.43 µM (active) and 6.68 µM (active)	2.71 µM (active) and 770 nM (active) and 9.44 µM (active)	2.71 µM (active) and 4.86 µM (active) and 9.44 µM (active)	inactive
O=C(O)COc1ccc(Cl)cc1Cl	inactive	inactive	inactive	inactive			inactive			
CNC	inactive	inactive		inactive			inactive			
C=CCOC(Cn1ccnc1)c1ccc(Cl)cc1Cl (stereo not drawn)	30.7 µM (active) and 48.6 µM (active) and 29.8 µM (active)	inactive		61.1 µM (active)	38.7 µM (active) and 48.6 µM (active) and inactive		48.6 µM (active) and inactive	inactive		
OCCOc1ccccc1	inactive	inactive		inactive	inactive	inactive	inactive	inactive	inactive	inactive
COP(=O)(OC)C(O)C(Cl)(Cl)Cl (stereo not drawn)	inactive	inactive		inactive	inactive		inactive	inactive	24.6 µM (active) and inactive	inactive
C[C@]12CCC(=O)C=C1CC[C@@H]1[C@@H]2CC[C@]2(C)C(=O)CC[C@@H]12	inactive	inactive		inactive	inactive	inactive	inactive	inactive	67.4 µM (active) and inactive	inactive
CCCCCCCCCCCCCC[P+](CCCCCC)(CCCCCC)CCCCCC	17.3 µM (active) and 24.5 µM (active)	inactive		12.2 µM (active) and 13.8 µM (active)			21.8 µM (active) and 21.9 µM (active)	inactive		
CCCCCCn1cc[n+](C)c1	inactive	inactive		inactive			inactive			
O=C(O)c1ccccc1O	inactive		inactive	inactive	inactive	inactive	inactive			
CCCCCCCCCCCCn1cc[n+](C)c1		inactive								
Oc1cccc2cccnc12	2.74 µM (active) and 2.43 µM (active) and inactive				1.38 µM (active) and 770 nM (active) and inactive		2.43 µM (active) and inactive			
Nc1ccc(-c2ccc(N)c(Cl)c2)cc1Cl	54.5 µM (active)	35.8 µM (active) and 33.2 µM (active) and 12.6 µM (active)		inactive			inactive and 27.3 µM (active)	inactive		
CCCCCC[n+]1ccccc1	inactive	inactive		inactive			inactive			
COP(=O)(OC)OC=C(Cl)Cl	inactive	inactive		inactive			inactive			
CCCCCCCCCCCCOS(=O)(=O)O	inactive			inactive			inactive			
COc1ccc(N)cc1		inactive		inactive			inactive	inactive		
O=C(O)C(Cl)Cl	inactive	inactive		inactive			inactive	inactive		
O=S(=O)(O)O	inactive			inactive			inactive			

SMILES	Potency [1]	Potency [2]	Potency [3]	Potency [4]	Potency [5]	Potency [6]	Potency [7]	Potency [8]	Potency [9]	Potency [10]
CCCCCCCCCCn1cc[n+](C)c1	inactive and 8.62 µM (active)	inactive		inactive			inactive			
O=c1nc(O)n(Cl)c(=O)n1Cl	inactive	inactive		inactive			inactive		inactive	inactive
Nc1ccc(Cl)cc1		inactive		inactive	inactive	inactive	inactive	inactive		
CCCCCCCCCCCC(=O)O	inactive	40 µM (active) and 57.6 µM (active) and 71 µM (active)		inactive			inactive	inactive		
CCC(=O)C(CC(C)N(C)C)(c1ccccc1)c1ccccc1 (stereo not drawn)	inactive			inactive	inactive	inactive	inactive	inactive		
CN(C)[C@@H]1C(=O)C(C(N)=O)=C(O)[C@@]2(O)C(=O)C3=C(O)c4c(O)cccc4[C@@](C)(O)[C@H]3[C@H](O)[C@@H]12	inactive	inactive		inactive			inactive	inactive		
O=c1[nH]c(=O)n(Cl)c(=O)n1Cl	inactive	inactive		inactive			inactive		inactive	inactive
O=[N+]([O-])O	inactive			inactive			inactive	inactive		
CCCCCCCCn1cc[n+](C)c1		inactive					inactive	inactive		
N#CS	inactive			inactive			inactive			
CCn1cc[n+](C)c1C	inactive	inactive		inactive			inactive			
O=C(O)CCl	inactive	inactive		inactive			inactive	inactive	inactive	inactive
Nc1ccccc1	inactive			inactive			inactive	inactive		
CCCn1cc[n+](C)c1	inactive	inactive		inactive			inactive	inactive		
CC[N+]1(C)CCCC1	inactive	inactive		inactive			inactive			
CCCC[n+]1ccc(C)cc1	inactive and 68.2 µM (active)	20.3 µM (active) and inactive		inactive			inactive			
CCCCn1cc[n+](C)c1	inactive			inactive			inactive			
CC[N+](CC)(CC)CC	inactive			inactive	inactive	inactive	inactive	inactive		
CCCC[n+]1ccccc1C	inactive	inactive		inactive			inactive			
CCCCCCCCCCCCCCCCn1cc[n+](C)c1		81.4 µM (active) and inactive			inactive and 30.9 µM (active) and 27.4 µM (active)		inactive and 61.7 µM (active) and 27.4 µM (active)	inactive		
CC(=O)O	inactive			inactive			inactive			
